The OligoGym collection

Each sequence was assayed against CD86 (assay: pooled miR-30 sensor sort-seq; sequence = guide strand). Settings: shRNA.
Note: reference of the scale not given here.

Sequence	sensor-assay potency score (higher = more potent)
TGATACATTGATACAAGCCCTT	-0.31
TAAGCTTGAATCTTCAGAGGAG	0.681
TATACTTGGAATGAACACTGTC	1.09
TTCTGTGACATTATCTTGAGAT	0.246
TTATATTAGAAATTGGTACTAT	0.249
TAACCGTGTATAGATGAGCAGG	-0.921
TATTGCTCGTAACATCAGGGAA	-0.935
AAGATGGTCATATTGCTCGTAA	-0.638
TAGAATTAGACAGAAAACCATC	-0.951
ATTGAAATAAGCTTGAATCTTC	0.247
TTTATGTACACATTTTCTGTTA	-0.664
TTTTCTCTTTTCTTGGTCTGTT	-0.104

Each sequence was assayed against CD8B in the same assay as above. Settings: shRNA.

Sequence	sensor-assay potency score (higher = more potent)
TACATTTGGTTCCACAAGGGGG	-0.791
TATTGCTGTAGTATCCATGCAG	0.681
TAACCGGCACACTCTCTTCTTG	-0.762
TAATCTTAGTTGTTTCATGAAA	-1.22
TTGAGGGTGGACTTCTTGGTGG	-0.918
TTCTCCAGTGGATGTAATCTTA	-0.513
TACTGAGGGAGATTTTAGCCTC	-0.613
TATCTTCTCCTGTTCCACCTCT	0.0744
AAGGAAATCAACCACACTCAGC	-1.28
TTTAGCCTCGCAGGACAGCATC	-1.65
TTGCATCCCGAAACACAGCTAT	-0.634
TTTTTCCACATCGTGCTCGTTA	-0.473
AAACACAGCTATCTTCTCCTGT	0.733
AACACAGCTATCTTCTCCTGTT	-0.341
TTGGTTTGCACCTTTATGTATG	-1.15
TATTTGTACAACTAAGACATTT	-1.4
TGTACAACTAAGACATTTGTAT	0.113
TTATTTGTACAACTAAGACATT	-1.21
TATGTATGCAGGGGTCTGCTGG	-1.19
